{
  "source": "PubChem BioAssay (NCATS)",
  "key": {"[1]": {"biological_target": "Metallo-beta-lactamase type 2 (Klebsiella pneumoniae) (UniProt C7C422)", "sequence (C7C422 whole entry, looked up)": "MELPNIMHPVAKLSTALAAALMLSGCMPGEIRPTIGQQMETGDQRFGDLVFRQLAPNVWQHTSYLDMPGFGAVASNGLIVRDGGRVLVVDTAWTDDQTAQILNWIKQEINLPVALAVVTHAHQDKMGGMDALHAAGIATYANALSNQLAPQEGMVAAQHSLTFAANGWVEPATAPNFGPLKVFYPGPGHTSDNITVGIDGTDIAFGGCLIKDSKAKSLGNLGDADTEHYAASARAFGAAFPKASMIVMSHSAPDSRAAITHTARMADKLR", "experiment": "qHTS to identify inhibitors of the New Delhi Metallo-beta-lactamase (NDM): assay validation screen against the NCATS LOPAC Collection (AID 1794843);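 further: nitrocefin turnover by NDM-1 measured as 485 nm absorbance at plateau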", "in_short": "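Nitrocefin hydrolysis (50 uM substrate stock) by NDM-1, 2 nM final, was followed by 485 nm absorbance after compound preincubation; buffer was 50 mM HEPES pH 7.0, 1 uM ZnSO4, 0.01% Tween20.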"}, "[2]": {"biological_target": "Glutathione peroxidase 1 (Homo sapiens) (UniProt P07203)", "sequence (P07203 whole entry, looked up)": "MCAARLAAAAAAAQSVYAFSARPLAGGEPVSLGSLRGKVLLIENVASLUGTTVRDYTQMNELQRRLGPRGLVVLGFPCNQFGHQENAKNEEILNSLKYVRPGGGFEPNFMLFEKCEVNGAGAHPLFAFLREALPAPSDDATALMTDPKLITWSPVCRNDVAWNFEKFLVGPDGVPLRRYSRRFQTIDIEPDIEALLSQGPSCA", "experiment": "Primary qHTS Assay for Inhibitors of Recombinant Selenoprotein Glutathione Peroxidase 1 (GPX1) (AID 1845191); further: nearly all actives have a fitted effect of over 65% in size", "in_short": "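Recombinant GPX1 (10 nM final) was preincubated with compound for 30 min at room temperature, then reacted with 1 mM GSH, 0.5 mM CHP, 0.5 mM NADPH and 100 nM glutathione reductase; NADPH fluorescence (340/450 nm) was read at 0 and 15 min.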"}, "[3]": {"biological_target": "Phospholipid hydroperoxide glutathione peroxidase GPX4 (Homo sapiens) (UniProt P36969)", "sequence (P36969 whole entry, looked up)": "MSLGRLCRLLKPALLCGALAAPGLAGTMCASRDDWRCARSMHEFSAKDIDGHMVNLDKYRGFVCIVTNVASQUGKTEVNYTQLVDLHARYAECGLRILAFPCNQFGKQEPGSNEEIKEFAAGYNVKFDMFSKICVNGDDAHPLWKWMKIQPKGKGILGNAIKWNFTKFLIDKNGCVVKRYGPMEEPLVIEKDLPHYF", "experiment": "Primary qHTS Assay for Inhibitors of Recombinant Selenoprotein Glutathione Peroxidase 4 (GPX4) (AID 1845192); further: nearly all actives have a fitted effect of over 65% in size", "in_short": "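GR-coupled readout: 100 nM GR, 1 mM GSH, 0.5 mM NADPH; NADPH fluorescence (ex 340/em 450 nm) read at t=0 and after 15 min RT. GPX4 200 nM, preincubated 30 min with compound; substrate 0.5 mM CHP.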"}, "[4]": {"biological_target": "Luciferin 4-monooxygenase (Photinus pyralis) (UniProt P08659)", "experiment": "Primary firefly luciferase (FLuc) qHTS assay for identification of artifact compounds. (AID 1845220); further: nearly all actives have a fitted effect of over 60% in size", "settings": "outcome: at 54.1 µM (top of the series)", "in_short": "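Reaction readout was CCD-imaged luminescence, taken 5 min after adding 10 nM purified firefly enzyme to compound-treated wells holding 10 uM luciferin and ATP in pH 7.6 buffer.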"}, "[5]": {"experiment": "Primary fluorescence-based thiol-reactive (MSTI) qHTS assay for identification of artifact compounds. (AID 1845221);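 further: thiol-reactive compounds lower the probe fluorescence signal; nearly all actives have a fitted effect of over 65% in size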", "in_short": "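One-hour, room-temperature, dark incubation of compound with 4 uM MSTI in PBS (pH 7.4, 2% DMSO) precedes a fluorescence read at 525 nm excitation, 598 nm emission; Hill-equation fitting yields concentration-response values.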"}, "[6]": {"test_system": "Nanoluciferase (engineered Oplophorus gracilirostris luciferase)", "experiment": "Primary Nanoluciferase (NLuc) qHTS assay for identification of artifact compounds. (AID 1845222);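 further: NLuc secreted into diluted conditioned medium of S16 cells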", "in_short": "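Concentration-response data were obtained by luminescence after 5 min with Nano-Glo substrate at 1:100. The enzyme was diluted S16 NLuc-expressing cell medium, preincubated with compound for 15 min at RT. Curves were fitted with a 4-parameter Hill model.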"}, "[7]": {"experiment": "Primary redox qHTS assay for identification of artifact compounds. (AID 1845223)", "in_short": "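Amplex Red (25 uM) and HRP (250 mU/mL) in HBSS, with compounds for 15 min, then 250 uM DTT for 30 min, room temperature, dark. Fluorescence 525/598 nm read; normalized to DMSO and 10 uM DA3003; Hill fit.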"}, "[8]": {"experiment": "Quantitative High-Throughput drug screen in 47 multiple myeloma cell lines against the NCATS MIPE library collection: EJM_DSMZ cell viability assay (AID 1918926; further: nearly all actives have a fitted effect of over 30% in size; further: potency means the concentration at half of the fitted maximal effect)", "in_short": "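Relative luminescence from CellTiter-Glo served as the viability signal, referenced to DMSO-treated (100%) and cell-free medium (0%) controls. Treatment lasted 48 hours at 37C with 500 cells per well.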"}},
  "note": "Inconclusive results are not listed. A call without a number means that no potency is given here. The source made the active and inactive calls. The call rests on the fitted dose curve; in most records, active means well fitted curve in the direction sought with a large enough effect; inconclusive means small, poorly fitted or top-dose-only effect, or another doubt; inactive means no such curve, though single readings can be large; an effect the other way counts as inactive or inconclusive.",
  "data": [
    {"smiles": "CC(O)(CS(=O)(=O)c1ccc(F)cc1)C(=O)Nc1ccc(C#N)c(C(F)(F)F)c1", "note": "(centres undefined)", "values": [
      {"measurement": "outcome", "setting": "[1]", "value": "inactive"},
      {"measurement": "Potency", "setting": "[2]", "value": "inactive"},
      {"measurement": "Potency", "setting": "[3]", "value": "inactive"},
      {"measurement": "outcome", "setting": "[4]", "value": "inactive"},
      {"measurement": "outcome", "setting": "[5]", "value": "inactive"},
      {"measurement": "outcome", "setting": "[6]", "value": "inactive"},
      {"measurement": "outcome", "setting": "[7]", "value": "inactive"},
      {"measurement": "Potency", "setting": "[8]", "value": "0.187 µM (active)"}
    ]},
    {"smiles": "CC(C)(C)CC(C)(C)c1ccc(O)cc1", "values": [
      {"measurement": "Potency", "setting": "[2]", "value": "inactive"},
      {"measurement": "Potency", "setting": "[3]", "value": "inactive"}
    ]},
    {"smiles": "O=c1[nH]c2ccccc2n1C1CCN(CCCC(c2ccc(F)cc2)c2ccc(F)cc2)CC1", "values": [
      {"measurement": "outcome", "setting": "[1]", "value": "inactive"},
      {"measurement": "Potency", "setting": "[2]", "value": "inactive"},
      {"measurement": "Potency", "setting": "[3]", "value": "inactive"},
      {"measurement": "outcome", "setting": "[4]", "value": "inactive"},
      {"measurement": "outcome", "setting": "[5]", "value": "inactive"},
      {"measurement": "outcome", "setting": "[6]", "value": "inactive"},
      {"measurement": "outcome", "setting": "[7]", "value": "inactive"}
    ]},
    {"smiles": "C=CCN1CC[C@]23c4c5ccc(O)c4O[C@H]2C(=O)CC[C@@]3(O)[C@H]1C5", "values": [
      {"measurement": "Potency", "setting": "[2]", "value": "inactive"},
      {"measurement": "Potency", "setting": "[3]", "value": "inactive"}
    ]},
    {"smiles": "Clc1ccc(COC(Cn2ccnc2)c2ccc(Cl)cc2Cl)cc1", "note": "(centres undefined)", "values": [
      {"measurement": "Potency", "setting": "[2]", "value": "inactive"},
      {"measurement": "Potency", "setting": "[3]", "value": "inactive"}
    ]},
    {"smiles": "C#CCN(C)[C@H](C)Cc1ccccc1", "values": [
      {"measurement": "Potency", "setting": "[2]", "value": "inactive"},
      {"measurement": "Potency", "setting": "[3]", "value": "inactive"}
    ]},
    {"smiles": "C=C1C[C@@H]2[C@H](CC[C@]3(C)C(=O)CC[C@@H]23)[C@@]2(C)C=CC(=O)C=C12", "values": [
      {"measurement": "Potency", "setting": "[2]", "value": "inactive"},
      {"measurement": "Potency", "setting": "[3]", "value": "inactive"}
    ]},
    {"smiles": "CC(C)(C)NCC(O)c1cc(Cl)c(N)c(Cl)c1", "note": "(centres undefined)", "values": [
      {"measurement": "Potency", "setting": "[2]", "value": "inactive"},
      {"measurement": "Potency", "setting": "[3]", "value": "inactive"}
    ]},
    {"smiles": "C[C@@H]1O[C@@H](O[C@H]2C[C@@H](O)[C@]3(CO)[C@H]4[C@H](O)C[C@]5(C)[C@@H](C6=CC(=O)OC6)CC[C@]5(O)[C@@H]4CC[C@]3(O)C2)[C@H](O)[C@H](O)[C@H]1O", "values": [
      {"measurement": "outcome", "setting": "[1]", "value": "inactive"},
      {"measurement": "Potency", "setting": "[2]", "value": "inactive"},
      {"measurement": "Potency", "setting": "[3]", "value": "inactive"},
      {"measurement": "outcome", "setting": "[4]", "value": "inactive"},
      {"measurement": "outcome", "setting": "[5]", "value": "inactive"},
      {"measurement": "outcome", "setting": "[6]", "value": "inactive"},
      {"measurement": "outcome", "setting": "[7]", "value": "inactive"},
      {"measurement": "Potency", "setting": "[8]", "value": "0.0235 µM (active)"}
    ]},
    {"smiles": "Oc1ccccc1-c1ccccc1", "values": [
      {"measurement": "Potency", "setting": "[2]", "value": "inactive"},
      {"measurement": "Potency", "setting": "[3]", "value": "inactive"}
    ]},
    {"smiles": "Oc1cccc2cccnc12", "values": [
      {"measurement": "Potency", "setting": "[2]", "value": "inactive"},
      {"measurement": "Potency", "setting": "[3]", "value": "inactive"}
    ]},
    {"smiles": "CC(=O)Nc1cc([As](=O)(O)O)ccc1O", "values": [
      {"measurement": "Potency", "setting": "[2]", "value": "inactive"},
      {"measurement": "Potency", "setting": "[3]", "value": "inactive"}
    ]},
    {"smiles": "NCC1(CC(=O)O)CCCCC1", "values": [
      {"measurement": "outcome", "setting": "[1]", "value": "inactive"},
      {"measurement": "Potency", "setting": "[2]", "value": "inactive"},
      {"measurement": "Potency", "setting": "[3]", "value": "inactive"},
      {"measurement": "Potency", "setting": "[8]", "value": "inactive"}
    ]},
    {"smiles": "FC(F)(F)c1cccc(C2=CCN(CCc3ccc4ccccc4c3)CC2)c1", "values": [
      {"measurement": "Potency", "setting": "[2]", "value": "inactive"},
      {"measurement": "Potency", "setting": "[3]", "value": "inactive"}
    ]},
    {"smiles": "C=C1CC[C@@]2(O)[C@H]3Cc4ccc(O)c5c4[C@@]2(CCN3CC2CC2)[C@H]1O5", "values": [
      {"measurement": "Potency", "setting": "[2]", "value": "inactive"},
      {"measurement": "Potency", "setting": "[3]", "value": "inactive"}
    ]},
    {"smiles": "Oc1cc(Cl)ccc1Oc1ccc(Cl)cc1Cl", "values": [
      {"measurement": "Potency", "setting": "[2]", "value": "inactive"},
      {"measurement": "Potency", "setting": "[3]", "value": "inactive"}
    ]},
    {"smiles": "Fc1ccc(C(OCCN2CCN(CCCc3ccccc3)CC2)c2ccc(F)cc2)cc1", "values": [
      {"measurement": "outcome", "setting": "[1]", "value": "inactive"},
      {"measurement": "Potency", "setting": "[2]", "value": "inactive"},
      {"measurement": "Potency", "setting": "[3]", "value": "inactive"},
      {"measurement": "Potency", "setting": "[8]", "value": "13.2 µM (active)"}
    ]},
    {"smiles": "Cc1cccc(C)c1NC(=O)CN1CCCC1=O", "values": [
      {"measurement": "outcome", "setting": "[1]", "value": "inactive"},
      {"measurement": "Potency", "setting": "[2]", "value": "inactive"},
      {"measurement": "Potency", "setting": "[3]", "value": "inactive"},
      {"measurement": "Potency", "setting": "[8]", "value": "inactive"}
    ]},
    {"smiles": "Clc1ccc(CCC(Cn2ccnc2)Sc2c(Cl)cccc2Cl)cc1", "note": "(centres undefined)", "values": [
      {"measurement": "Potency", "setting": "[2]", "value": "inactive"},
      {"measurement": "Potency", "setting": "[3]", "value": "inactive"}
    ]},
    {"smiles": "Cn1cc(C2=C(c3cn(C4CCN(Cc5ccccn5)CC4)c4ccccc34)C(=O)NC2=O)c2ccccc21", "values": [
      {"measurement": "Potency", "setting": "[2]", "value": "inactive"},
      {"measurement": "Potency", "setting": "[3]", "value": "inactive"},
      {"measurement": "Potency", "setting": "[8]", "value": "11.8 µM (active)"}
    ]}
  ]
}
